# Paper PMC7826789 (International Journal of Molecular Sciences, 2021)
# Experiments:
# Settings in all cases: Compound Concentration (nM):1000
# [1] = system: MET(Y1235D)
# [2] = system: MET
# [3] = system: T1, MINK
# T1 construct: gene MINK1
# [4] = system: T2, MKK7
# T2 construct: gene MAP2K7
# [5] = system: MKNK1
# [6] = system: MKNK2
# [7] = system: T3, MLCK
# T3 construct: gene MYLK3
# [8] = system: T4, MLK1
# T4 construct: gene MAP3K9
# [9] = system: T5, MLK2
# T5 construct: gene MAP3K10
# [10] = system: T6, MLK3
# T6 construct: gene MAP3K11
# [11] = system: T7, MRCKA
# T7 construct: gene CDC42BPA
# [12] = system: T8, MRCKB
# T8 construct: gene CDC42BPB
# [13] = system: MST1R
# [14] = system: T9, MST1
# T9 construct: gene STK4
# [15] = system: T10, MST2
# T10 construct: gene STK3
# [16] = system: T11, MST3
# T11 construct: gene STK24
# [17] = system: MST4
# [18] = system: MTOR
# [19] = system: MUSK
# [20] = system: MYLK2
# 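Further: KINOMEscan scanMAX binding as percent activity remaining versus control; lower means stronger binding.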
Structure (SMILES),Percent Control [1],Percent Control [2],Percent Control [3],Percent Control [4],Percent Control [5],Percent Control [6],Percent Control [7],Percent Control [8],Percent Control [9],Percent Control [10],Percent Control [11],Percent Control [12],Percent Control [13],Percent Control [14],Percent Control [15],Percent Control [16],Percent Control [17],Percent Control [18],Percent Control [19],Percent Control [20]
Cl.O=C(O[C@H]1CN[C@H](C#Cc2cc3ncnc(Nc4ccc5c(cnn5Cc5ccccc5)c4)c3s2)C1)N1CCOCC1 [GSK200398A],100%,100%,98%,75%,70%,47%,100%,100%,100%,92%,100%,86%,100%,100%,100%,83%,100%,100%,100%,100%
NS(=O)(=O)c1ccc(N/N=C2\C(=O)Nc3ccc(C(=O)NCCc4c[nH]cn4)cc32)cc1 [GW300660X],100%,100%,43%,100%,100%,100%,100%,100%,100%,100%,100%,100%,100%,100%,60%,100%,25%,91%,100%,100%
CCc1ccc(Oc2nccc(-c3c(-c4ccc(F)cc4)ncn3C3CCNCC3)n2)cc1 [SB-242719],100%,93%,36%,90%,83%,100%,76%,85%,100%,71%,68%,17%,100%,88%,66%,90%,61%,89%,100%,80%
COc1ccc(COc2ccc(Cc3cnc(N)nc3N)cc2OC)cc1 [GW632580X],100%,95%,85%,80%,76%,100%,100%,85%,53%,90%,100%,100%,100%,85%,73%,97%,90%,96%,100%,100%
COc1cc2ncnc(Nc3ccc4c(cnn4Cc4ccccc4)c3)c2cc1OC.Cl [GW282449A],100%,100%,87%,100%,100%,76%,100%,100%,100%,100%,100%,100%,100%,100%,100%,100%,94%,100%,100%,100%
COC(=O)Nc1nc2ccc(Oc3ccc(NC(=O)Nc4cc(C(F)(F)F)ccc4F)cc3)cc2s1.Cl [GW693917A],6.6%,33%,79%,97%,45%,31%,99%,97%,85%,100%,90%,96%,100%,100%,100%,95%,72%,100%,9.7%,47%
COc1cccc(-n2ncc3c(N/N=C/c4ccncc4)ncnc32)c1 [GW784752X],94%,91%,67%,100%,47%,59%,98%,100%,73%,100%,100%,100%,100%,100%,100%,93%,74%,100%,100%,91%
CCn1c(-c2nonc2N)nc2c(C#CC(C)(C)O)nc(OCCNC)cc21.Cl [GSK949675],100%,97%,100%,100%,98%,100%,100%,100%,100%,100%,100%,100%,100%,100%,100%,100%,100%,85%,100%,98%
CCS(=O)(=O)c1ccc(OC)c(Nc2ncc(-c3cccc(F)c3)o2)c1 [GW621970X],100%,100%,72%,100%,70%,100%,100%,100%,95%,100%,100%,100%,100%,100%,100%,100%,93%,100%,100%,98%
CN1CCN(C(=O)c2ccc(NC(=O)Nc3ccc(N(C)c4ccnc(Nc5ccc(CS(C)(=O)=O)cc5)n4)cc3)cc2)CC1.Cl [GW830263A],4.4%,8.8%,18%,95%,65%,4.2%,86%,86%,82%,91%,89%,86%,41%,96%,16%,47%,11%,100%,11%,36%
NS(=O)(=O)c1ccc(N/N=C2\C(=O)Nc3ccc(C(=O)NCc4ccncc4)cc32)cc1 [GW300657X],91%,100%,34%,93%,56%,78%,45%,89%,99%,100%,100%,98%,100%,100%,45%,73%,75%,97%,83%,100%
NS(=O)(=O)c1ccc(Nc2ncc(-c3ccccc3)o2)cc1 [GW572399X],100%,100%,40%,100%,39%,53%,100%,100%,100%,100%,100%,100%,100%,100%,100%,100%,65%,88%,100%,100%
CN(C)CCNC(=O)Nc1ccc(N(C)c2ccnc(Nc3ccc(CS(C)(=O)=O)cc3)n2)cc1.Cl [GW830900A],57%,21%,59%,100%,100%,53%,100%,97%,99%,100%,95%,96%,100%,100%,100%,91%,66%,97%,78%,100%
Cl.O=S1CCN(Cc2ccc(-c3ccc4ncnc(Nc5ccc(OCc6ccccc6)c(F)c5)c4c3)o2)CC1 [GW576924A],100%,100%,89%,51%,82%,100%,100%,100%,100%,100%,100%,100%,100%,100%,100%,100%,100%,100%,100%,100%
COc1cccc(-c2c[nH]c3c(N/N=C/c4ccncc4)ncnc23)c1 [GW814408X],75%,64%,33%,100%,57%,30%,95%,61%,76%,73%,100%,100%,88%,100%,100%,74%,21%,100%,100%,68%
CC1=C(C(=O)Nc2ccc3[nH]ncc3c2)C(c2ccc3ccccc3c2)CC(=O)N1 (stereo not shown) [GSK270822A],87%,47%,87%,75%,75%,73%,92%,68%,100%,76%,100%,85%,46%,93%,73%,90%,53%,100%,95%,100%
COc1cc(/C=N/Nc2ncnc3[nH]ncc23)ccc1O [GW578748X],83%,100%,39%,100%,78%,38%,90%,66%,51%,43%,100%,100%,100%,100%,86%,93%,20%,96%,100%,81%
COc1ccccc1-c1cc(/C=C2\C(=O)Nc3ncc(Br)cc32)cc(Br)c1O [GW442130X],100%,92%,93%,100%,100%,100%,100%,99%,100%,100%,100%,100%,100%,100%,95%,100%,100%,77%,100%,97%
Nc1ncnc2occ(-c3ccc(NC(=O)Nc4cc(C(F)(F)F)ccc4F)cc3)c12 [GW770249X],60%,89%,52%,100%,55%,3.9%,88%,66%,18%,54%,100%,100%,100%,100%,83%,82%,59%,100%,1.4%,83%
COc1ccc2c(-c3ccnc(Nc4cccc(OC(F)(F)F)c4)n3)cnn2n1 [GW810372X],100%,100%,93%,100%,73%,100%,100%,100%,74%,100%,100%,99%,100%,100%,100%,98%,60%,100%,100%,100%
